# In the supplement of paper PMC13380429:
# Counter-ions that a name gives are not always drawn.
# How the values were obtained:
# [1] = system: Vero E6 infected with SARS-CoV-2; assay: inhibition of SARS-CoV-2 cytopathic effect; higher = more antiviral protection, active = above 15; conditions: 48 h
# [2] = system: Vero E6 infected with SARS-CoV-2; assay: morphology score (similarity to uninfected cells); higher = more like uninfected cells; conditions: 24 h
# [3] = system: Vero E6 infected with SARS-CoV-2; assay: SARS-CoV-2 infection rate relative to infected DMSO; higher = more infection, active = 60 or less; conditions: 24 h
Compound,inhibition of SARS-CoV-2 cytopathic effect ([1]; 1 nM),inhibition of SARS-CoV-2 cytopathic effect ([1]; 8.33 nM),inhibition of SARS-CoV-2 cytopathic effect ([1]; 100 nM),inhibition of SARS-CoV-2 cytopathic effect ([1]; 833.33 nM),inhibition of SARS-CoV-2 cytopathic effect ([1]; 10000 nM),morphology score [2],SARS-CoV-2 infection rate [3]
CN[C@H](CNC(=O)N1CCC[C@@H]([C@@H](OCCNC(=O)OC)c2cccc(Cl)c2)C1)C[C@H]1CCCOC1,1.34% (inactive),-1.3% (inactive),1.14% (inactive),-0.1% (inactive),3.16% (inactive),,
Cc1c[nH]c(=O)n(CCCN2CCN(c3ccccc3OCC(F)(F)F)CC2)c1=O,-2.56% (inactive),0.88% (inactive),-3.18% (inactive),-1.23% (inactive),-1.99% (inactive),,
CCNC1(C(N)=O)CCN(c2ncnc3c2nc(-c2ccccc2Cl)n3-c2ccc(Cl)cc2)CC1,-2.1% (inactive),0.22% (inactive),1.6% (inactive),7.17% (inactive),-0.26% (inactive),,
COc1cc(C(=O)N2CCOCC2)cc(OC)c1OC [trimetozine],0.84% (inactive),0.93% (inactive),1.16% (inactive),4.1% (inactive),2.28% (inactive),,
O=C([O-])c1ccccc1-c1c2cc(Br)c(=O)cc-2oc2[c]([Hg+])c([O-])c(Br)cc12.[Na+].[Na+].[OH-] [merbromin],-11.2% (inactive),-13.3% (inactive),-11.5% (inactive),,,,
C[C@@H]1C(=O)O[C@H]2C[C@@]34[C@H]5C[C@@H](C(C)(C)C)[C@]36[C@@H](OC(=O)[C@@H]6O)O[C@@]4(C(=O)O5)[C@]21O [Ginkgolide A] (10 µM),,,,,,-0.0141,114% (inactive)
COc1ccc(Oc2c(Cl)cnn(C3c4ccccc4-c4ccccc43)c2=O)cc1,-3.45% (inactive),-3.66% (inactive),0.55% (inactive),-0.63% (inactive),-0.88% (inactive),,
CC(=O)OCC(=O)[C@@]1(O)CC[C@H]2[C@@H]3CCC4=CC(=O)C=C[C@]4(C)[C@H]3[C@@H](O)C[C@@]21C [prednisolone-acetate],0.64% (inactive),0.57% (inactive),-0.58% (inactive),-0.51% (inactive),0.26% (inactive),,
CN(C)C(=S)SSC(=S)N(C)C [thiram],5.06% (inactive),3.58% (inactive),-8.77% (inactive),,,,
CCCCN(CC)c1nc(C)nc2c1c(C)c(C)n2-c1c(C)cc(C)cc1C [antalarmin] (10 µM),,,,,,0.193,93% (inactive)
CC(=O)Nc1cc([As](=O)(O)O)ccc1O [acetarsol],0.15% (inactive),0.13% (inactive),1.84% (inactive),,,,
O=C(NCCS(=O)(=O)c1ccc(C(F)(F)F)cn1)c1ccc(Cl)cc1 (10 µM),,,,,,0.178,99% (inactive)
NCCc1cc[nH]n1 [betazole],0.58% (inactive),1.07% (inactive),2.63% (inactive),0.04% (inactive),0.97% (inactive),,
NCCC[C@H](N)CC(=O)N[C@H]1CNC(=O)[C@H]([C@H]2C[C@H](O)NC(N)=N2)NC(=O)/C(=C/NC(N)=O)NC(=O)[C@H](CO)NC(=O)[C@H](CO)NC1=O [viomycin],2.35% (inactive),1% (inactive),-1.8% (inactive),,,,
O=[N+]([O-])c1cc([As](=O)(O)O)ccc1O [roxarsone],-3.44% (inactive),-2.76% (inactive),-4.83% (inactive),,,,
O=[N+]([O-])c1ccc([As](=O)(O)O)cc1 [nitarsone],-0.01% (inactive),1.59% (inactive),0.4% (inactive),,,,
O=P(O)(O)C(O)(Cn1ccnc1)P(=O)(O)O [zoledronic-acid] (10 µM),,,,,,0.0372,116% (inactive)
O=C(O)C1=C(CSc2nnnn2CS(=O)(=O)O)CS[C@@H]2[C@H](NC(=O)[C@H](O)c3ccccc3)C(=O)N12 [Cefonicid (sodium)] (10 µM),,,,,,-0.0671,112% (inactive)
C=CC(N)CCC(=O)O (stereo not given) [vigabatrin],-9.39% (inactive),-9.03% (inactive),-9.5% (inactive),-11% (inactive),-9.82% (inactive),,
CCCCOc1cc(C(=O)OCCN(CC)CC)ccc1N [oxybuprocaine],0.54% (inactive),0.93% (inactive),5.2% (inactive),3.06% (inactive),-0.68% (inactive),,
O=c1[nH]cnc2c1ncn2[C@H]1CC[C@@H](CO)O1 [didanosine],0.07% (inactive),-2.03% (inactive),2.16% (inactive),3.97% (inactive),-1.54% (inactive),,

Compound,inhibition of SARS-CoV-2 cytopathic effect ([1]; 1 nM),inhibition of SARS-CoV-2 cytopathic effect ([1]; 8.33 nM),inhibition of SARS-CoV-2 cytopathic effect ([1]; 100 nM),inhibition of SARS-CoV-2 cytopathic effect ([1]; 833.33 nM),inhibition of SARS-CoV-2 cytopathic effect ([1]; 10000 nM),morphology score [2],SARS-CoV-2 infection rate [3]
CCCCCCOC(=O)CCC(=O)CN [hexaminolevulinate] (10 µM),,,,,,0.0924,102% (inactive)
CCCC[C@H](NC(=O)[C@@H]1[C@@H]2[C@H](CN1C(=O)[C@@H](NC(=O)NC1(CS(=O)(=O)C(C)(C)C)CCCCC1)C(C)(C)C)C2(C)C)C(=O)C(=O)NC1CC1 [narlaprevir],0.96% (inactive),1.32% (inactive),0.06% (inactive),3.2% (inactive),0.24% (inactive),,
C#Cc1cccc2c1c(C(=O)c1ccc(Cn3c(C)nc4cnccc43)c(F)c1)cn2C(=O)N(C)C,-0.44% (inactive),-1.26% (inactive),0.63% (inactive),-0.09% (inactive),-1.98% (inactive),,
CC(C)Cc1ccc(C(C)C(=O)NO)cc1 (stereo not given) [ibuproxam],1.38% (inactive),1.54% (inactive),0.99% (inactive),2.87% (inactive),1.73% (inactive),,
NC(=O)c1noc([C@H](CCCC2CCCCC2)CC(=O)NO)n1,1.44% (inactive),-2.89% (inactive),0.07% (inactive),-1.38% (inactive),-7.78% (inactive),,
Clc1ccc(C(c2ccc(Cl)cc2)C(Cl)(Cl)Cl)cc1,1.71% (inactive),4.86% (inactive),0.57% (inactive),-1.73% (inactive),-1.33% (inactive),,
CC(C)(C)NCC(O)c1cc(O)cc(O)c1 (stereo not given),-2.09% (inactive),-0.61% (inactive),-1.85% (inactive),-0.02% (inactive),-0.76% (inactive),,
COc1cccc2c1C(=O)c1c(O)c3c(c(O)c1C2=O)C[C@@](O)(C(=O)CO)C[C@@H]3O[C@H]1C[C@H](N)[C@@H](O)[C@H](C)O1 [Epirubicin Hydrochloride],1.23% (inactive),1.09% (inactive),0.605% (inactive),1.46% (inactive),-4.63% (inactive),,
CC(C)NCC(O)c1ccc2ccccc2c1 (stereo not given) [pronethalol],0.73% (inactive),1% (inactive),-0.07% (inactive),0.3% (inactive),-1.64% (inactive),,
CN(C)CCc1c[nH]c2ccc(CS(=O)(=O)N3CCCC3)cc12 [almotriptan],-0.13% (inactive),1.33% (inactive),-0.24% (inactive),0.04% (inactive),-2.87% (inactive),,
Cc1c(NC(=O)c2cccnc2)c(=O)n(-c2ccccc2)n1C [nifenazone],-4.14% (inactive),0.87% (inactive),1.34% (inactive),-1.46% (inactive),0.61% (inactive),,
C[C@@H]1[C@H](O)[C@@H](C)/C=C/C=C/C=C/C=C/C=C/C=C/C=C/[C@H](O[C@@H]2O[C@H](C)[C@@H](O)[C@H](N)[C@@H]2O)C[C@@H]2O[C@](O)(C[C@@H](O)C[C@@H](O)[C@H](O)CC[C@@H](O)C[C@@H](O)CC(=O)O[C@H]1C)C[C@H](O)[C@H]2C(=O)O [amphotericin-b],-1.34% (inactive),0.44% (inactive),-1.99% (inactive),-0.45% (inactive),3.31% (inactive),,
NCC(CC(=O)O)c1ccccc1 (stereo not given) [fenigam],-0.57% (inactive),0.98% (inactive),0.48% (inactive),-0.72% (inactive),1.87% (inactive),,
CN1CC[C@H](c2c(O)cc(O)c3c(=O)cc(-c4ccccc4Cl)oc23)[C@H](O)C1 [alvocidib],2.38% (inactive),1.53% (inactive),7.55% (inactive),-19.4% (inactive),-9.43% (inactive),,
CC(C)NC[C@@H](O)COc1ccccc1-n1cccc1 (racemic) [isamoltane],1.05% (inactive),-0.83% (inactive),1.76% (inactive),1.65% (inactive),-0.73% (inactive),,
Cc1ncc(Cl)cc1NCc1ccc(C(=O)N[C@@H](CC2CCCC2)C(=O)NC2CC2)s1,2.43% (inactive),0.35% (inactive),-0.53% (inactive),-0.57% (inactive),-2.59% (inactive),,
CC(C)[C@H](N)C(=O)OCC(CO)OCn1cnc2c(=O)nc(N)[nH]c21 (mixture of isomers) [valganciclovir],6.98% (inactive),8.27% (inactive),4.51% (inactive),8.72% (inactive),1.96% (inactive),,
CCCCCCCCCCCCCC(=O)OC(C)C [isopropyl-myristate],0.54% (inactive),0.41% (inactive),2.06% (inactive),1.1% (inactive),-0.15% (inactive),,
COc1ccc2nc3[nH]nc(C)c3c(NCCOCCO)c2c1,-3.38% (inactive),-2.01% (inactive),-3.28% (inactive),-0.23% (inactive),-2.9% (inactive),,
O=C(Nc1ccccc1-c1cn2c(CN3CCNCC3)csc2n1)c1cnc2ccccc2n1,0.17% (inactive),1.58% (inactive),-0.07% (inactive),-3.31% (inactive),-26.2% (inactive),,
CC(C)(C)C(=O)OCOC(=O)[C@@H]1N2C(=O)C[C@H]2S(=O)(=O)C1(C)C [sulbactam-pivoxil],-1.2% (inactive),-4.28% (inactive),-7.15% (inactive),5.91% (inactive),-2.18% (inactive),,
